About 83,000 compounds went through this panel and 20% of them were active in at least one assay; those are over-represented in the sample as a whole.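 Testing used 96-well plates and a 48-hour single-concentration exposure. Example: -40 means 40% of the starting cells died.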 A number with no mark means an inactive call. Activity calls are given as the source filed them. The calls were made as follows: active = growth percent below 10; inactive = the rest.

This note sets out measurements from PubChem BioAssay (NCI).

Test systems include HCT-15 colon; HT29 colon; SNB-75 CNS; SNB-19 CNS; U251 CNS; PC-3 prostate; SK-MEL-5 melanoma; UACC-62 melanoma; LOX IMVI melanoma; SK-MEL-28 melanoma.
Common to all, as to experiment: NCI-60 one-dose screen, 48 h (100 = growth as untreated, 0 = no growth, -100 = all killed)
What all share (conditions): 10 µM

`COc1ccc2cc(-c3nc4ccccc4s3)c(Cl)nc2c1OC`: the growth is 97% with HCT-15 colon; 104% in the experiment with HT29 colon; 82.1% in the experiment on SNB-75 CNS; 93.9% in the experiment on SNB-19 CNS; 107% in the experiment on U251 CNS; 92.6% in the experiment on PC-3 prostate. The growth in the experiment with SK-MEL-5 melanoma was 92.9%; with UACC-62 melanoma, 91.1%; in the experiment on LOX IMVI melanoma it was 90.6%; in the experiment on SK-MEL-28 melanoma, 107%.
For the compound `CC[C@H]1OC(=O)[C@H](C)[C@@H](O[C@H]2C[C@@](C)(OC)[C@@H](O)[C@H](C)O2)[C@H](C)[C@@H](O[C@@H]2O[C@H](C)C[C@H](N(C)C)[C@H]2O)[C@](C)(OC)C/C(C)=C2/O[C@@]1(C)C=C2C`, the growth in the experiment with HCT-15 colon was -33.5% (active); in the experiment with HT29 colon, -7.11% (active); in the experiment on SNB-75 CNS, 49.1%; with SNB-19 CNS it was 57.4%; in the experiment on U251 CNS it was 2.36% (active); with PC-3 prostate, 53.3%. In addition, the growth in the experiment with SK-MEL-5 melanoma was 18.8%; in the experiment on UACC-62 melanoma, -83.8% (active); in the experiment with LOX IMVI melanoma, -85.1% (active); in the experiment with SK-MEL-28 melanoma, -57.1% (active).
`COc1ccc2nc(-c3ccc(Cl)cc3)cc(-c3nnc(SC/C(=N\O)c4ccccc4)n3-c3ccccc3)c2c1`: the growth was 84.4% in the experiment on HCT-15 colon; 71.8% in the experiment on HT29 colon; 102% with SNB-75 CNS; 104% in the experiment with SNB-19 CNS; 85.8% in the experiment with U251 CNS; 54.1% in the experiment on PC-3 prostate. Further, the growth in the experiment on SK-MEL-5 melanoma was 79.1%; in the experiment with UACC-62 melanoma, 89.4%; with LOX IMVI melanoma, 76.1%; in the experiment with SK-MEL-28 melanoma, 94.3%.
`O=C(CCNC(=O)c1nc(-c2ccccc2)n(-c2ccc(Cl)cc2)n1)NO`: the growth in the experiment with HCT-15 colon was 104%; with HT29 colon it was 89.8%; in the experiment on SNB-75 CNS, 99.1%; in the experiment on SNB-19 CNS it was 102%; in the experiment on U251 CNS, 96.1%; in the experiment with PC-3 prostate, 89.6%. The growth in the experiment with SK-MEL-5 melanoma is 103%; in the experiment with UACC-62 melanoma, 100%; with LOX IMVI melanoma it was 98.5%; with SK-MEL-28 melanoma, 101%.
For the compound `COc1cccc(C2C(C#N)=C(N)Oc3cc(N)ccc32)c1` (stereo not given), the growth in the experiment on HCT-15 colon is 40.3%; in the experiment on HT29 colon it was 2.39% (active); in the experiment on SNB-75 CNS, 3.44% (active); with SNB-19 CNS, 44.6%; in the experiment on U251 CNS, 4.8% (active); with PC-3 prostate, 25.4%. The growth with SK-MEL-5 melanoma was 21.5%; in the experiment on UACC-62 melanoma, 41.7%; with LOX IMVI melanoma, 43.6%; in the experiment with SK-MEL-28 melanoma, 46.9%.
With `COc1cc2cc(Oc3ccc(NC(=O)Nc4ccc(Cl)c(C(F)(F)F)c4)cc3)c(C)nc2cc1OC`, the growth with HCT-15 colon was 1.27% (active); in the experiment with HT29 colon, -24.9% (active); in the experiment on SNB-75 CNS, 12.5%; with SNB-19 CNS, 23.7%; with U251 CNS, -80.4% (active); in the experiment with PC-3 prostate, -0.614% (active). Further, the growth in the experiment on SK-MEL-5 melanoma was -73.4% (active); with UACC-62 melanoma, -51.5% (active); in the experiment on LOX IMVI melanoma, -81.3% (active); with SK-MEL-28 melanoma, -35.9% (active).
Consider `O=C(Nc1cccc2c1CCCC2)c1cc2ccccc2cc1O`, for which the growth was 30.8% in the experiment on HCT-15 colon; 90.5% with HT29 colon; 63.8% with SNB-75 CNS; 30.1% with SNB-19 CNS; 33.8% in the experiment with U251 CNS; 12.8% with PC-3 prostate. For the same compound, the growth with SK-MEL-5 melanoma was -37.8% (active); in the experiment with UACC-62 melanoma it was 23%; in the experiment with LOX IMVI melanoma, 27.2%; with SK-MEL-28 melanoma it was 34.2%.
Consider `Cc1ccc(NCCNCC(C)(C)O)c2c(=O)c3ccc(Cl)cc3sc12`, for which the growth in the experiment on HCT-15 colon was -7.39% (active); in the experiment with HT29 colon it was -73.1% (active); with SNB-75 CNS, 76.1%; with SNB-19 CNS, 46.2%; in the experiment with U251 CNS, -74.5% (active); in the experiment with PC-3 prostate, 36.8%. The growth in the experiment on SK-MEL-5 melanoma is 44.2%; in the experiment with UACC-62 melanoma, -66.6% (active); in the experiment on LOX IMVI melanoma, -92.6% (active); in the experiment on SK-MEL-28 melanoma it was -60% (active).
On to `CCOC(=O)c1cc(C(=O)c2cc(OC)c(OC)c(OC)c2)n2ccc(-c3cc[n+](CC(=O)c4cc(OC)c(OC)c(OC)c4)cc3)cc12`, for which the growth with HCT-15 colon is 83.3%; in the experiment with HT29 colon, -10.1% (active); in the experiment with SNB-75 CNS it was 75.8%; in the experiment on SNB-19 CNS, 32.2%; in the experiment with U251 CNS, -73.6% (active); in the experiment on PC-3 prostate, 54.1%. The growth in the experiment on SK-MEL-5 melanoma was 81.4%; with UACC-62 melanoma, 87.4%; in the experiment on LOX IMVI melanoma it was -43.9% (active); in the experiment with SK-MEL-28 melanoma it was 98.3%.
With `CCn1c(SCCc2ccccc2)nnc1-c1nn(-c2ccc(Cl)cc2Cl)c(-c2ccc(Cl)cc2)c1C`, the growth with HCT-15 colon is 45.6%; with HT29 colon it was 67.2%; with SNB-75 CNS, 90.7%; in the experiment on SNB-19 CNS, 76.7%; with U251 CNS, 54.7%; with PC-3 prostate, 39.8%. The growth is 74.3% with SK-MEL-5 melanoma, 68.6% with UACC-62 melanoma, 63.8% in the experiment with LOX IMVI melanoma and 79.2% with SK-MEL-28 melanoma.
In the case of `O=C(COc1cccc(/C=C2\CSc3ccc(Cl)cc3C2=O)c1)c1ccc(Cl)cc1`, the growth in the experiment on HCT-15 colon is 47.9%; in the experiment with HT29 colon it was 16.7%; in the experiment on SNB-75 CNS, 74.7%; in the experiment with SNB-19 CNS it was 89.1%; in the experiment on U251 CNS, 59.9%; with PC-3 prostate, 43.7%. Further, the growth with SK-MEL-5 melanoma was 86.1%; in the experiment with UACC-62 melanoma, 71.1%; in the experiment with LOX IMVI melanoma, 23.8%; in the experiment on SK-MEL-28 melanoma it was 107%.
For `Cc1nn(-c2ccc(-c3ccc(OC(F)(F)F)cc3)cc2)c2nc(Cc3ccccc3)nc(N)c12`, the growth was 76.9% in the experiment on HCT-15 colon; 59.6% in the experiment with HT29 colon; 34.9% in the experiment on SNB-75 CNS; 39.3% in the experiment on SNB-19 CNS; 20.7% in the experiment on U251 CNS; 64.4% in the experiment on PC-3 prostate. The growth in the experiment on SK-MEL-5 melanoma is 87.7%; in the experiment on UACC-62 melanoma, 85.6%; in the experiment with LOX IMVI melanoma it was 31%; with SK-MEL-28 melanoma, 103%.
Turning to `COc1ccc(Cc2cnc(N)nc2N)cc1OC`, the growth with HCT-15 colon was 101%; with HT29 colon, 99%; in the experiment with SNB-75 CNS it was 79.4%; in the experiment on SNB-19 CNS it was 100%; with U251 CNS it was 97.1%; with PC-3 prostate, 88.6%. The growth was 101% in the experiment with SK-MEL-5 melanoma, 96.9% with UACC-62 melanoma, 97% in the experiment on LOX IMVI melanoma and 119% with SK-MEL-28 melanoma.
